Source: PubChem BioAssay (several laboratories)
AI-2 QS modul = Vibrio harveyi AI-2 quorum sensing modulation. Vibrio harveyi JMH597 AI-2 luminescence/OD600 ratio, 9 h; active compounds read low; strain lacks LuxN and CqsS sensors; 0 = neutral-control median. 300,000 tested, 0.4% active. activity change, % at 7.5 µM; in the data active means activity change below about -75%, passing the limit was not always enough;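 further: luminescence divided by OD600 gain over 9 h not by final OD600 alone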
aDG glyco up = increases alpha dystroglycan glycosylation | Pro5-aDG cells, alpha-DG glycosylation AlphaScreen (IIH6); 0% Pro5, 100% B10-LARGE cell signal | activation, % at 10 µM | 360,000 tested, 0.22% active;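 active means activation of at least 8% versus controls, or a plate z-score of at least 8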;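 further: Pro5 are CHO cells carrying HIG-tagged alpha-DG that lacks glycosylation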
A1 inh = inhibitors of the anti-apoptotic protein A1, read as caspase activation | caspase activation, % (test concentration not listed) | 330,000 tested, 0.066% active | MEF A1-2A-BIM cells, Caspase-Glo 3/7 luminescence, 3 h; percent of clofoctol response, vehicle zero;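 active means over half of replicate activation scores above 10%, or exactly half above 10 with the replicate mean above 10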
SUMO Mot1 rescue = inhibitors of SUMOylation pathway: yeast Mot1-301 growth rescue; S. cerevisiae Mot1-301 growth rescue, ATP luminescence, 38.5C; percent above DMSO median, 100 means doubled; growth rescue, % at 18.8 µM; 320,000 tested, 1% active; AID 2716;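 active means every valid replicate shows activation above 250% relative to neutral control wells; inactive means the rest, any valid replicate at or below 250%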;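 further: OY570 slx delta 5 strain wells were the positive control but not used for scaling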
ARNT TACC3 PPI = disrupts binding between human ARNT and TACC3. Q9Y6A5. AlphaScreen His-ARNT PAS-B/GST-TACC3 binding, luminescence; TACC3 fragment carries E629A point mutation. inhibition, % at 9.99 µM. 390,000 tested, 0.66% active;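 active means mean inhibition of replicates at least 50% and at least half of replicates each reaching 50%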;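 further: 0% = complete ARNT plus TACC3 wells and 100% = ARNT alone without TACC3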
Starred values were filed as active, the others as inactive; . = not tested or not shown; ! = a repeat was not active. Shown are actives, neighbours in structure and some others; about 1.8% of the full set was active somewhere.

SMILES	AI-2 QS modul	aDG glyco up	A1 inh	SUMO Mot1 rescue	ARNT TACC3 PPI
CC(=O)c1ccc(NC(=S)NC(=O)/C=C/c2ccco2)cc1	27	0	0	-2	-3
C[C@@H]1CN([C@@H](C)CO)C(=O)c2cc(-c3ccc(F)cc3)cnc2O[C@H]1CN(C)C(=O)Nc1ccccc1F	.	.	.	.	7
Cc1ccc(C(=O)c2ccccc2C(=O)Nc2ccccc2)cc1	2	0	0	0	-4
O=C(OC(c1ccccc1)c1nccc2ccccc12)c1cccc([N+](=O)[O-])c1 (stereo unspecified)	20	0	1	271	.
Cc1ccc2c(c1)cc(CN(Cc1ccc3c(c1)OCO3)C(=O)c1ccccc1)c1nnnn12	7	0	0	336*	0
COc1ccccc1NS(=O)(=O)c1cccc(C(=O)N/N=C/c2ccc(OCC(=O)O)cc2)c1	31	0	0	184	-2
COc1ccccc1NC(=O)COC(=O)Cc1cccs1	28	0	1	309	-3
CC1(C)SC(=S)N(/N=C/c2ccccc2O)C1N(O)C(=O)Nc1ccccc1 (stereo unspecified)	-9	0	-1	400	48*
CN1C(C(=O)NCc2cccc(C(F)(F)F)c2)CC2Cn3c(nc4cc(Cl)c(Cl)cc43)C21 (stereo unspecified)	13	0	0	277*	2
O=Cc1cccn1-c1c(C(=O)O)cnn1-c1ccccc1	16	0	-1	17	-30
CSc1nnc(-c2ccc(S(=O)(=O)N3CCOCC3)cc2)n1CC1CCCO1 (stereo unspecified)	12	0	0	333*	-14
Nc1nc2ccc(C(=O)NCCOC(=O)C3CCCCC3)cc2s1	7	0	-1	1	66*
O=C1C=C(NCc2ccccc2)c2ccccc2C1=O	79	8.7*	.	.	25
N#Cc1ccc(N=c2ssnc2Cl)cc1	27	0	-2	303*!	3
CCCCN(CCCC)CCNC(=O)c1ccc2nc(-c3ccccc3NC(C)=O)c(=O)[nH]c2c1	15	0	0	561*	-4
CCCCCCc1c(C)c2ccc(OCC(=O)N[C@@H](Cc3ccccc3)C(=O)O)cc2oc1=O	1	0	0	522*	1
O=c1[nH]c(C2CCN(S(=O)(=O)c3ccccc3F)CC2)nc2c1nnn2Cc1ccc2c(c1)OCCO2	24	0	1	-1	-10
Cc1cc(C)n2nc(C(=O)OCC(=O)c3cc(C)n(CC4CCCO4)c3C)nc2n1 (stereo unspecified)	8	0	0	.	-16
O=C1CCCC2=C1C(c1ccccn1)Nc1ccc(C(=O)c3ccccc3)cc1N2 (stereo unspecified)	28	0	2	-12	46*
COc1ccccc1C(=O)Nc1ccc2c(c1)CCCN2C(=O)c1cccs1	19	0	-6	236	5
Cc1cccc(NC(=O)CCC(=O)N/N=C/c2ccc(O)cc2O)c1	15	0	1	20	60*
Cc1ccc(C(=O)NNC(=S)NC(=O)c2ccc(Cl)cc2)cc1	-127*	0	1	119	-11
O=C(COc1ccc(F)cc1)c1c(O)cc(O)cc1O	-37	1	-1	-7	-13
CC1CCCCN1S(=O)(=O)c1ccc(C(=O)Nc2nnc(-c3ccco3)o2)cc1 (stereo unspecified)	41	1	0	-26	39
COc1ccc(C(=O)/C=C/C(=O)N(CC(=O)NC2CCCCC2)Cc2cccs2)c(O)c1	29	0	26*	155	-2
SMILES	AI-2 QS modul	aDG glyco up	A1 inh	SUMO Mot1 rescue	ARNT TACC3 PPI
COc1ccc(C(=O)NNC(=S)NC(=O)c2cccc([N+](=O)[O-])c2)cc1	-85*	0	1	-35	2
COc1cccc(/C=N/NC(=O)C(=O)NCc2ccco2)c1OC	1	0	1	12	-4
COc1cc2[nH]c(=S)nc(NCCc3ccc(S(N)(=O)=O)cc3)c2cc1OC	7	0	0	-17	70*
Cc1cccc[n+]1CC(=O)c1ccc(NC(=O)c2ccccc2)cc1	12	0	2	317*	1
COc1ccc(CN(C)C[C@H]2OCCCC[C@@H](C)Oc3ccc(NC(=O)Nc4ccc(C(F)(F)F)cc4)cc3C(=O)N([C@@H](C)CO)C[C@@H]2C)cc1	.	.	.	.	0
Cc1[nH]c(=O)[nH]c(=O)c1S(=O)(=O)Nc1ccc(Oc2ccccc2)cc1	37	0	0	-15	1
Cc1cccc(OCc2nc(-c3ccc(Br)o3)no2)c1	-78*	0	0	18	-5
O=C(c1cc(-c2ccncc2)nc2ccccc12)N1CCN(c2ccc(N3CCOCC3)nn2)CC1	23	1	1	-8	-3
COc1ccc(N=c2ssnc2Cl)cc1	38	0	2	22	-18
